# Laboratory results as given in the supplement of paper PMC8728848.
# Only a selection was taken, and the strongest signals are over-represented in it overall.
# B1: LCA (Lens culinaris), P02870 (protein)
# chain: MASLQTQMISFYLIFLSILLTTIFFFKVNSTETTSFSITKFSPDQKNLIFQGDGYTTKGKLTLTKAVKSTVGRALYSTPIHIWDRDTGNVANFVTSFTFVIDAPSSYNVADEFTFFIAPVDTKPQTGGGYLGVFNSKEYDKTSQTVAVEFDTFYNAAWDPSNKERHIGIDVNSIKSVNTKSWNLQNGERANVVIAFNAATNVLTVTLTYPNSLEEENVTSYTLNEVVPLKDVVPEWVRIGFSATTGAEFAAHEVHSWSFHSELGGTSSSKQAADA
# Assays:
# Assay in all cases: glycan array binding signal (z-score within array); higher = stronger binding
# Settings in all cases: glycan notation: IUPAC condensed, linker removed
# [1] = target: GlcNAc(b1-3)Gal(b1-4)GlcNAc(b1-3)Gal(b1-4)GlcNAc
# Outline: (§1)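 Arrays were curated from the Consortium for Functional Glycomics database, 3228 in total, and kept only where the protein sequence was available. Binding is expressed as a within-array Z-score. This score was averaged across arrays of the same protein sequence at different concentrations or buffers and across linkers, and negative values can be read as non-binding.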
# [2] = target: GlcNAc(b1-3)Gal(b1-4)GlcNAc(b1-3)Gal(b1-4)GlcNAc(b1-3)Gal(b1-4)GlcNAc(b1-3)Gal(b1-4)GlcNAc(b1-2)Man(a1-3)[GlcNAc(b1-3)Gal(b1-4)GlcNAc(b1-3)Gal(b1-4)GlcNAc(b1-3)Gal(b1-4)GlcNAc(b1-3)Gal(b1-4)GlcNAc(b1-2)Man(a1-6)]Man(b1-4)GlcNAc(b1-4)[Fuc(a1-6)]GlcNAc
# Outline: as §1
# GlcNAc(b1-3)GalNAc = target: GlcNAc(b1-3)GalNAc
# Outline: as §1
# [3] = target: GlcNAc(b1-4)GlcNAc(b1-4)GlcNAc
# Outline: as §1
# [4] = target: Kdn(a2-3)Gal(b1-4)[Fuc(a1-3)]GlcNAc
# Outline: as §1
# [5] = target: Man(a1-2)Man(a1-3)[Man(a1-2)Man(a1-6)]Man(a1-6)[Man(a1-2)Man(a1-2)Man(a1-3)]Man
# Outline: as §1
# [6] = target: Man(a1-2)Man(a1-3)[Man(a1-6)]Man(a1-6)[Man(a1-2)Man(a1-3)]Man(b1-4)GlcNAc(b1-4)GlcNAc
# Outline: as §1
# [7] = target: Man(a1-3)[Man(a1-6)]Man(b1-4)GlcNAc(b1-4)[Fuc(a1-6)]GlcNAc
# Outline: as §1
# [8] = target: Neu5Ac(a2-3)Gal(b1-4)GlcNAc(b1-2)Man(a1-3)[GlcNAc(b1-4)][Neu5Ac(a2-3)Gal(b1-4)GlcNAc(b1-2)Man(a1-6)]Man(b1-4)GlcNAc(b1-4)GlcNAc
# Outline: as §1
# [9] = target: Neu5Ac(a2-3)Gal(b1-4)GlcNAc(b1-3)Gal(b1-4)GlcNAc(b1-3)Gal(b1-4)GlcNAc
# Outline: as §1
# [10] = target: Neu5Ac(a2-3)Gal(b1-4)[Fuc(a1-3)]GlcNAc(b1-6)[Gal(b1-3)]GalNAc
# Outline: as §1
# [11] = target: Neu5Ac(a2-3)[GalNAc(b1-4)]Gal(b1-4)Glc
# Outline: as §1
# [12] = target: Neu5Ac(a2-3)[GalNAc(b1-4)]Gal(b1-4)GlcNAc(b1-3)GalNAc
# Outline: as §1
# [13] = target: Neu5Ac(a2-6)Gal(b1-3)GlcNAc(b1-3)[Gal(b1-4)GlcNAc(b1-6)]Gal(b1-4)Glc
# Outline: as §1
# [14] = target: Neu5Ac(a2-6)Gal(b1-4)GlcNAc
# Outline: as §1
# [15] = target: Neu5Ac(a2-6)Gal(b1-4)GlcNAc(b1-2)Man(a1-3)[Gal(b1-4)GlcNAc(b1-2)Man(a1-6)]Man(b1-4)GlcNAc(b1-4)GlcNAc
# Outline: as §1
# [16] = target: Neu5Ac(a2-6)Gal(b1-4)GlcNAc(b1-2)Man(a1-3)[Man(a1-6)]Man(b1-4)GlcNAc(b1-4)GlcNAc
# Outline: as §1
# [17] = target: Neu5Ac(a2-6)Gal(b1-4)GlcNAc(b1-2)Man(a1-3)[Neu5Ac(a2-6)Gal(b1-4)GlcNAc(b1-2)Man(a1-6)]Man(b1-4)GlcNAc(b1-4)[Fuc(a1-6)]GlcNAc
# Outline: as §1
# [18] = target: Neu5Ac(a2-6)Gal(b1-4)GlcNAc(b1-3)Gal(b1-4)GlcNAc(b1-3)GalNAc
# Outline: as §1
# [19] = target: Neu5Ac(a2-8)Neu5Ac(a2-3)Gal(b1-4)GlcNAc
# Outline: as §1
# [20] = target: Neu5Gc(a2-3)Gal(b1-3)[Fuc(a1-4)]GlcNAc
# Outline: as §1
# [21] = target: Neu5Gc(a2-3)Gal(b1-4)GlcNAc
# Outline: as §1
binder,measurement,setting,value
B1,glycan array binding signal (z-score),[1],-0.199
same,glycan array binding signal (z-score),[2],3.94
same,glycan array binding signal (z-score),GlcNAc(b1-3)GalNAc,-0.209
same,glycan array binding signal (z-score),[3],-0.184
same,glycan array binding signal (z-score),[4],-0.228
same,glycan array binding signal (z-score),[5],1.19
same,glycan array binding signal (z-score),[6],2.09
same,glycan array binding signal (z-score),[7],6.07
same,glycan array binding signal (z-score),[8],-0.262
same,glycan array binding signal (z-score),[9],-0.228
same,glycan array binding signal (z-score),[10],-0.145
same,glycan array binding signal (z-score),[11],-0.235
same,glycan array binding signal (z-score),[12],0.102
same,glycan array binding signal (z-score),[13],-0.232
same,glycan array binding signal (z-score),[14],-0.202
same,glycan array binding signal (z-score),[15],-0.188
same,glycan array binding signal (z-score),[16],-0.239
same,glycan array binding signal (z-score),[17],4.04
same,glycan array binding signal (z-score),[18],-0.224
same,glycan array binding signal (z-score),[19],-0.237
same,glycan array binding signal (z-score),[20],-0.207
same,glycan array binding signal (z-score),[21],-0.219
